From PubChem
A selection: hits, their analogues and other compounds. The true share with any hit is near 11%.
BAZ2B inh – qHTS Assay for Inhibitors of BAZ2B; Bromodomain adjacent to zinc finger domain protein 2B (Homo sapiens), Q9UIF8; AlphaScreen BAZ2B-H3K14Ac peptide displacement; Potency, µM (highest dose often 114 µM), for the others: at the highest dose activity change, negative = inhibition, most hits filed as inhibitors; actives 4.4% (n = 360,000); note: % is set by controls: 0 for no effect and ±100 for the full control effect; nearly all actives have a fitted effect of over 60% in size
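Multi-concentration screen (max 110 uM) measuring displacement of acetylated histone H3 peptide from BAZ2B by AlphaScreen, using 50 nM protein, 50 nM peptide and 10 ug/mL streptavidin donor plus Ni-chelate acceptor beads.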
PLK1 PBD block – qHTS for Inhibitors of PLK1-PDB (polo-like kinase 1 - polo-box domain): Primary Screen; Plk1 PBD binding of FITC phosphopeptide, fluorescence polarization; Potency, µM, for the others: max response, negative = inhibition, actives largely listed as inhibitors; actives 2.8% (n = 360,000); AID 720504, 2013; note: series mostly up to about 57 µM; % is set by controls: 0 for no effect and ±100 for the full control effect; nearly all actives have a fitted effect of over 65% in size
G9a inh – qHTS Assay for Inhibitors of Histone Lysine Methyltransferase G9a. actives 8.8% (n = 350,000). G9a H3K9 monomethylation, AlphaScreen, 2 h. Potency, µM (doses to about 102 µM), for the others: top-dose activity, negative = inhibition, usual class: inhibitors; note: % is set by controls: 0 for no effect and ±100 for the full control effect; nearly all actives have a fitted effect of over 75% in size
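Enzyme 20 nM + cpd, 15 min RT; add b-H3K9 pep 500 nM / SAM 20 uM; 2 h RT; anti-H3K9me1 Ab 0.5 ug/mL + SA donor / anti-rabbit acceptor beads 20 ug/mL each, 10 min; AlphaScreen read.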
JMJD2A Tudor inh – qHTS Assay for Inhibitors of JMJD2A-Tudor Domain | AlphaScreen JMJD2A-Tudor / H3K4me3 peptide binding | actives 4.4% (n = 390,000) | Lysine-specific demethylase 4A (Homo sapiens), O75164 | AID 504339, 2011 | Potency, µM (series often up to 114 µM), for inactives: at the highest dose activity change, negative = inhibition, most hits filed as inhibitors; note: % is set by controls: 0 for no effect and ±100 for the full control effect; nearly all actives have a fitted effect of over 50% in size
VDR inhibitor – Inhibitors of the vitamin D receptor (VDR): qHTS | Vitamin D3 receptor (Homo sapiens), P11473 | VDR-SRC2-3 peptide fluorescence polarization, 2 h | Potency, µM, inactives show max response, negative = inhibition, most hits filed as inhibitors | actives 0.93% (n = 400,000) | AID 504847, 2011; note: % is set by controls: 0 for no effect and ±100 for the full control effect
Target sequence (P11473 whole entry, looked up): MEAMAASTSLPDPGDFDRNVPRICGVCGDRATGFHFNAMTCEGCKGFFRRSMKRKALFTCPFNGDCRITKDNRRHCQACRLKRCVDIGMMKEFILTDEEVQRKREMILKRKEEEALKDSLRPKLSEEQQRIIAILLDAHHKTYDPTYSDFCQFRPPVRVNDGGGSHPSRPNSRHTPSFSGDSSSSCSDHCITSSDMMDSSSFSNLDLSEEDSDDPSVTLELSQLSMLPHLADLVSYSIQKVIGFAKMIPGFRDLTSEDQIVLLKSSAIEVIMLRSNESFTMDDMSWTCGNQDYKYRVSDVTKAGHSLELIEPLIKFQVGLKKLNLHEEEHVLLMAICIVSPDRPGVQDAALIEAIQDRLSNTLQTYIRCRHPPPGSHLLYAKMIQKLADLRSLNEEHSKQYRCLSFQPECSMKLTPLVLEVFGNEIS
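Measured by FP: displacement of SRC2-3 coactivator peptide from VDR by library compounds, following a two-hour ambient incubation.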
HP1b binding inh – HTS for Inhibitors of HP1-beta Chromodomain Interactions with Methylated Histone Tails. actives 0.56% (n = 390,000). AlphaScreen HP1-beta / biotin-H3K9me3 peptide binding. Potency, µM (titrated, usually from 114 µM), without a hit: at the highest dose activity change, negative = inhibition, most hits filed as inhibitors; note: nearly all actives have a fitted effect of over 70% in size
Target sequence (P83916 whole entry, looked up): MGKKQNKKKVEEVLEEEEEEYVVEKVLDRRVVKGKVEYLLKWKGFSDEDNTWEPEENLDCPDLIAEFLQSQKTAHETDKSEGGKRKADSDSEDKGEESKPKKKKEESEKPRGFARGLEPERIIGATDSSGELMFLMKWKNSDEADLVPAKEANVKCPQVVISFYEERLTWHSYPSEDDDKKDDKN
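AlphaScreen: HP1-beta (50 nM) preformed 30 min with biotin-H3(1-18)K9me3 peptide (50 nM) in PBS pH 7.4, 0.01% Tween-20. Compound added for 30 min at RT, then streptavidin donor/nickel chelate acceptor beads (10 ug/mL) for 30 min.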
An asterisk follows results filed as active; ? = inconclusive; · = not tested or not shown; [ ] = dose if it differs, or a comment. Calls come from the whole dose curve; as a rule, active = well fitted curve in the direction sought with a large enough effect; inconclusive = small, poorly fitted or top-dose-only effect, or another doubt; inactive = no such curve, though single readings can be large; an effect the other way counts as inactive or inconclusive. Potency is the fitted concentration of half-maximal effect.

SMILES	BAZ2B inh	PLK1 PBD block	G9a inh	JMJD2A Tudor inh	VDR inhibitor	HP1b binding inh
Nc1nc(SCc2ccc(Cl)cc2)ns1	11%	-2%	19%	11%	-9%	30%
CCCc1nc2ccccc2c(C(=O)N(CC)CC(=O)NCc2cccs2)c1CC	8%	-2%	35µM*	3%	10%	22%
COCCNC(=O)C(=O)NNS(=O)(=O)c1ccc2ccccc2c1	-16%	19µM*	40µM*	?	?	-15%
CCN(CC(=O)NCc1ccc(F)cc1)C(=O)/C=C/c1ccc(OC)c(S(=O)(=O)NC(C)C)c1	2%	-6%	16%	-3%	-15%	13%
O=[N+]([O-])c1cc(/C=N/N2CCN(Cc3ccccc3)CC2)ccc1Cl	11µM*	-7%	28µM*	?	17%	?
O=C1c2ccccc2NC(c2ccco2)N1NS(=O)(=O)c1ccccc1 (stereo not drawn)	0%	-9%	-25%	-3%	-12%	43%
CCn1c(/C=C2\C(=O)N(C(C)C)c3ccccc32)nc2ccccc2c1=O	40µM*	0%	3%[12.7 µM]	-7%[11.4 µM]	7%	-23%
CCC(=O)NC(c1ccc(N(C)C)cc1)c1c(O)ccc2ccccc12 (stereo not drawn)	28µM*	-17%	10µM*	50µM*	-9%	?
CC(=O)c1ccc(NC(=O)c2nc(-c3ccccc3)n(-c3ccc(Cl)cc3)n2)cc1	?	·	-22%[59 µM]	-20%	8%	28%
COc1cc(CCc2ccccc2)c(C(=O)O)c(O)c1C/C=C(/C)CCC=C(C)C	·	24µM*	·	79µM*	5%	17%
CCN(CC)c1ccc(-c2n[nH]c(=S)n2-c2ccccc2C)cc1	?	-11%	?	-27%	-18%	0%
Cc1ccc(CNCC(=O)Nc2cccc(S(=O)(=O)NC3=NCCCCC3)c2)cc1	?	1%	40µM*	7.9µM*	-16%	?
CCOc1cc(-c2ccc(OC(=O)c3ccc(OC)cc3)c(OC)c2)cc(=O)c2c(C)oc(C)c12	?	·	16µM*	?	?	-7%
CC(Sc1ncn[nH]1)C(=O)NCc1ccccc1 (stereo not drawn)	0%	-13%	39%	-12%	9%	22%
O=C(Nc1nnc([C@@H]2C[C@H](O)[C@@H](CO)O2)s1)c1cccc(Cl)c1	·	-9%	·	·	·	·
O=[N+]([O-])c1cccnc1-n1cnc2ccccc21	-11%	-1%	45µM*	-6%	-5%	21%
Cc1ccc(C(=O)CSc2nnc(-c3cccnc3)n2N)cc1	-6%	-18%	32µM*	50µM*	23%	13%
Cc1noc(NS(=O)(=O)c2ccc(NC(=O)c3ccc(N4C(=O)c5ccccc5C4=O)cc3)cc2)c1C	50µM*	-26%	2%	-35%	13%	-5%
Cc1cccc(NC(=O)NC(=O)c2ccccc2)n1	-23%	-13%	0%	-8%	-21%	3%
CC(=O)c1ccc(S(=O)(=O)Nc2ccc(-n3c(C)nc4ccccc4c3=O)cc2)cc1	-2%	-9%	-4%[2.33 µM]	-13%	-4%	32%
Cc1ncc(C(O)c2ccccc2)n1Cc1ccccc1 (stereo not drawn)	·	7%	·	·	·	·
CC(=O)Nc1ccc(S(=O)(=O)NCc2ccc3c(c2)cc(C)n3C)cc1	?	-4%	79µM*	?	11%	-1%
Fc1ccccc1-c1csc(=Nc2cccnc2)n1CC1CCCO1 (stereo not drawn)	?	-19%	-46%[59 µM]	?	5%	-16%
CCc1ccccc1NC(=O)C(=O)NCCCN1CCOCC1	2%	·	-41%[59 µM]	-10%	-7%	31%
COc1cc(C(=O)Nc2sc3c(c2C#N)CCN(C(C)=O)C3)cc(OC)c1OC	-3%	-5%	-8%[59 µM]	-18%	-5%	39%
SMILES	BAZ2B inh	PLK1 PBD block	G9a inh	JMJD2A Tudor inh	VDR inhibitor	HP1b binding inh
CCn1c(C)cc(=S)c2ccccc21	-31%	-8%	3.2µM*	-26%[57.1 µM]	-2%	20%
Cc1cc[n+](-c2nc3ccccc3nc2[N-]S(=O)(=O)c2ccccc2)cc1	-16%	-14%	?	1%	17%	47%
Cc1cc(C)c2nc(N3CCCC(C(=O)NCc4cccc(Cl)c4)C3)sc2c1 (stereo not drawn)	-2%	·	-24%[59 µM]	-1%	-18%	34%
Cc1ccc(NC(=O)C2C3C=CC4(O3)C2C(=O)N(CCCN2CCCC(C)C2)C4C(=O)NC2CCCCC2)cc1 (stereo not drawn)	1%	-11%	?	-14%	-2%	1%
CC(C)(CNC(=S)NCCc1ccccc1)CNC(=S)NCCc1ccccc1	?	-28%	10µM*	?	16%	-19%
Cn1c(SCC(=O)c2cc(Cl)c(Cl)s2)nnc1-c1ccco1	-32%	21µM*	?	?	-22%	-5%
COc1cc(/C=N/N2CCCCC2)cc(OC)c1O	-34%	?	22µM*	-26%	19%	-5%
CCCCn1c(SCC(=O)N2CCOCC2)nnc1-c1cccs1	0%[57.1 µM]	-5%	24%[0.501 µM]	-2%	12%	2%
Nc1nc(SCC(=O)c2cc(F)ccc2F)n[nH]1	-21%	-6%	40µM*	-25%	5%	1%
COCC(=O)N1CCC2(CC1)CCN(C(c1ccccc1)c1ccccc1)CC2	·	·	8%[12.7 µM]	·	1%	·
O=S(=O)(c1ccc2c(c1)OCCO2)N1CCN(S(=O)(=O)c2ccccc2F)CC1	·	·	·	-18%	·	·
COC(=O)c1ccc(C2N=C(c3cccs3)CC(c3ccccc3O)N2)cc1 (stereo not drawn)	-6%	-12%	45µM*	-27%	?	15%
CCOC1=C2[C@H](c3ccccc3)N(S(=O)(=O)c3ccc(C)cc3)C[C@H]2n2c(=O)n(-c3ccccc3)c(=O)n2C1	·	5%	·	·	·	·
O=C1C(Cl)=C(Nc2ccc3cn[nH]c3c2)C(=O)c2ccccc21	8.9µM*	13µM*	-152%[59 µM]	14µM*	?	16µM*
O=C(CSc1nc2ccccc2c(=O)[nH]1)Nc1ccc(N2CCOCC2)c(Cl)c1	1%	-2%	16%	-12%	0%	4%
